Test results: PubChem BioAssay AID1851 (National Center for Advancing Translational Sciences (NCATS), 2009)
Several values for one entry are separate records, joined by “and”; a condition that tells them apart may be missing. Identical values can stand only once. Out of some 16,000 compounds screened, about 2,600 (16%) were called active. Another 20% or so got no clear call; they are omitted. Calls follow the shape of the dose curve; as a rule, active = well fitted curve in the direction sought with a large enough effect; inconclusive = small, poorly fitted or top-dose-only effect, or effect the other way; inactive = no such curve, though single readings can be large or run the other way. The list is a sample of the results.

target: Cytochrome P450 2D6 (Homo sapiens) (UniProt P10635); assay: Cytochrome panel assay with activity outcomes; conditions: recombinant CYP, pro-luciferin dealkylation, luminescence, p450-cyp2d6; series mostly up to 57.1 µM; activity, negative = inhibition: at the top concentration
% is scaled to controls: 0 for no effect and ±100 for the full control effect.

Sequence of Cytochrome P450 2D6 (Homo sapiens) (P10635 whole entry, looked up): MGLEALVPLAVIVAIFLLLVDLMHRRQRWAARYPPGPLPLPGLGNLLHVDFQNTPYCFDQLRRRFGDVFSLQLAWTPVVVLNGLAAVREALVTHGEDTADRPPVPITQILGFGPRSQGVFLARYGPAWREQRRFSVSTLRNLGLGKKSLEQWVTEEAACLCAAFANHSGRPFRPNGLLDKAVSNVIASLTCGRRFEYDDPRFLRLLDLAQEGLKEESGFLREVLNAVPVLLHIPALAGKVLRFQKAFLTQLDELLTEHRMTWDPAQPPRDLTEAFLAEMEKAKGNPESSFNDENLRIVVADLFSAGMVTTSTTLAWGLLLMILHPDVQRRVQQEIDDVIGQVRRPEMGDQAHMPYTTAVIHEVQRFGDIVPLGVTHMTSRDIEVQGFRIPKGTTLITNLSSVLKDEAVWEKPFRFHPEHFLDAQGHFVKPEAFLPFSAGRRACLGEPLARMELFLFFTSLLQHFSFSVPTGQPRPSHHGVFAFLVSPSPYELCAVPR

activity, negative = inhibition, inactive:
COC(=O)N1CCC2(CC1)CCN(c1ccccc1)CC2 -15.3%, O=C(O)[C@H]1CCCC[C@@H]1c1c2ccc(=O)c(O)c-2oc2c(O)c(O)ccc12 -0.179% [at 11.4 µM], Cc1ccc(S(=O)(=O)N[C@@H]2COC(=O)C/C=C\[C@H](C)COC(=O)N[C@@H](C)C(=O)C/C=C\[C@H]2C)cc1 2.75% [at 11.4 µM], COc1cc(NC(=O)c2cc3ccccc3o2)c(OC)cc1Br -2.15%, COC(=O)c1cc(C(=O)c2ccc(Cl)cc2Cl)cn1C 9.82%, O=C(Cc1ccc(S(=O)(=O)N2CCOCC2)s1)Nc1nc2c(s1)CCCC2 -28.9%, COc1cccc(C(=O)Nc2ccc(-c3nnc(-c4ccco4)o3)cc2)c1 3.61%, O=C(O)[C@H](Cc1cc(I)c(O)c(I)c1)C1CCCCC1 10.8% [at 11.4 µM], C/C(=N\NC(=O)c1cccc(C)c1)c1cccc(NC(=O)c2ccco2)c1 -0.781%, COc1ccc(C(=O)N2CCCCC2)cc1S(=O)(=O)Nc1ccccc1 -10.2%, COC(=O)[C@@H]1O[C@@H](c2c(OC)c(OC)c(C)c(OC)c2OC)[C@H](C)[C@@H](O)[C@@H]1C 15.2% [at 11.4 µM], CCCCN1C(=O)C(NC(=O)C2CC2)(C(F)(F)F)C2=C1CC(C)(C)CC2=O (stereo not drawn) 8.85%, O=C(O)CNC(=O)[C@@H](CS)Cc1ccccc1 -0.986% [at 25.6 µM], COc1ccc(Oc2ncc3nc(-c4ccc(Cl)cc4)c(=O)n(C)c3n2)cc1 -0.462%, COc1cnc(-c2ccccc2)nc1Oc1cccc(C)c1 22.2%, CCOC(OCC)P(=O)(O)CCCNCc1ccc(Cl)c(Cl)c1 8.85%, Cc1ccc(C(C)C)n1C(=O)OC(C)(C)C 0.591% [at 11.4 µM], Cc1cc2ccccc2c(=O)n1CC(=O)NCC(=O)N1CCCC1 4.07%, COc1ccc(NC(=O)CN2c3cccc4cccc(c34)S2(=O)=O)cc1 -10.1%, NS(=O)(=O)c1ccc(CNC(=O)/C=C/c2c(Cl)cccc2Cl)cc1 -21.5%, Cc1cc(C)c(O)c(Cc2cccc(Cc3cc(C)cc(C)c3O)c2O)c1 12.6% [at 11.4 µM], COc1cc(NC(=O)c2c(F)cccc2F)nc(OC)n1 1.76%, COc1cccc(C(=O)N2N=C(c3cccc(OC)c3)CC2(O)C(F)(F)F)c1 (stereo not drawn) -20.4%, OC[C@@H]1O[C@@H](n2cnc3cncnc32)[C@@H](O)[C@H]1O -2.03%, COC(=O)[C@@]1(Cc2ccccc2)[C@H]2c3cc(C(=O)N4CCCC4)[nH]c3C[C@H]2CN1C(=O)c1ccccc1 -16.7%, Cc1ccc(-n2ccnc2SCC(=O)N(CC(C)C)C2CCS(=O)(=O)C2)c(C)c1 (stereo not drawn) -6.08%, CCCC1CCC(c2ccc(C(N)=O)cc2)CC1 (stereo not drawn) 22.9%, N#Cc1ccc(CN2CC3(CCN(C(=O)c4cccc(F)c4)CC3)C2)cc1 -5.46%, CC(C)(C)c1ccc(NS(=O)(=O)c2ccc(N)cc2)cc1 18.9% [at 11.4 µM], CN(C)C(=O)c1ccc(-c2cncnc2Nc2ccccc2)cc1 -2.66%, COc1ccc(OC)c(N(CC(=O)N2CCc3ccccc3C2)S(C)(=O)=O)c1 11.7%, CCc1c(O)c2c(c(O)c1C(C)=O)C(=O)c1c(cc(O)c(C(=O)O)c1C(=O)O)C2=O 0.869% [at 11.4 µM], O=C(NNC(=O)c1cccnc1)Nc1cccc2ccccc12 -5.2%, O=C(O)[C@@H]1[C@@H](C(=O)Nc2ccccc2)[C@@H]2C=C[C@@H]1O2 2.5% [at 11.4 µM], COc1ccccc1C(=O)Nc1cc2c(ccc3ccccc32)oc1=O -3.7%, O=C(N/N=C/c1cccc(C(F)(F)F)c1)C1CCN(c2ncc(C(F)(F)F)cc2Cl)CC1 25.5%, CCn1c(C)nc2c1C(=O)c1ccccc1C2=O -24.8%, CCC(=O)NC(=S)Nc1ccc(S(=O)(=O)NC(C)=O)cc1 21.6%, CCC(O)CNc1nc(-n2nc(C)cc2C)nc2sc3c(c12)CC(C)(C)OC3 (stereo not drawn) -8.4%, CC(C)(C)C(=O)OCc1cn(-c2ccc(Cl)cc2)nn1 -28.8%, Cc1sc(NC(=O)c2ccc(OCC(C)C)cc2)c(C(N)=O)c1-c1ccc(Cl)cc1Cl 6.82%, Fc1ccc(-c2csc(N3CCC(c4ccccc4)C3)n2)cc1 (stereo not drawn) -23.2%, Cc1sc(=NC(=O)c2ccco2)n(C)c1-c1ccccc1 -2.23%, CO[C@H]1COC(=O)[C@H]2CCCN2C(=O)[C@@H](C)COC(=O)C/C=C\[C@@H]1C 19.9% [at 11.4 µM], COc1ccc(S(=O)(=O)N2CCC(NC(=O)Nc3ccc(C)cc3)CC2)cc1 -8.72%, CCCN1C(=O)/C(=C/c2ccc(C)s2)SC1=Nc1ccc(OC)cc1 -20.9%, COc1cc(OC)cc(C(=O)Nc2ccccc2C(=O)N2CCCC2)c1 -4.71%, c1ccc(CCNc2ccccn2)nc1 -8.12% [at 11.4 µM], COC(=O)N1CCC[C@@]2(CCN(C(=O)Nc3ccccc3)C2)C1 4.3%, O=C(O)C[C@H](Cc1ccccc1Cl)C(=O)O -0.233% [at 11.4 µM], CCOC(=O)C(NC(=O)CC)(Nc1sc2c(c1C(=O)OC)CCN(C)C2)C(F)(F)F (stereo not drawn) -1.69%, Cc1ccc(CNC(=O)COC(=O)c2cnccn2)cc1 0.988%, COc1cccc(Cn2c(=O)c(-c3ccccc3)nc3cnc(N(C)C)nc32)c1 -12.2%, CN(C)/C=C/C(=O)c1ccc(F)cc1 -12.3%, CNc1ccnc(-c2ccccc2C(F)(F)F)n1 -1.5%, Cc1cc(C)n(CC(=O)N/N=C/c2ccco2)n1 8.84%, COC(=O)[C@H](CCSC)NC(=O)C/C=C\[C@@H](C)[C@@H](CO)OC 8.79% [at 11.4 µM], CCNC(=O)NC1(C(=O)Nc2ccc3c(c2)OCCO3)CCCCC1 6.31%, CCOc1cc(NC(=S)Nc2ccccc2)c(OCC)cc1NC(=O)c1ccc(OC)cc1 19.1%, Cc1noc(C)c1-c1nccc(N(C)C)n1 9.87%, CCCC(=O)Nc1nc2nc(-c3ccccc3)cc(-c3ccccc3)n2n1 9.65%, Cc1[nH]n(-c2ccccc2)c(=O)c1CCOC(=O)c1ccc(C(F)(F)F)cc1 -16%, Cc1ccc(OCC(=O)NNC(=O)CCC(=O)Nc2ccc(C)cc2C)cc1 1.32%, N#Cc1cccc(NC(=O)N2CC[C@@]3(CCCN(C(=O)c4ccncc4)C3)C2)c1 4.68%, O=C(c1cc(-c2ccncc2)nc2ccccc12)N1CCN(c2ccc(N3CCOCC3)nn2)CC1 -13.7%, O=S(=O)(c1ccccc1)N1CCC2(CCCN(c3cccc(-c4ccccc4)c3)C2)CC1 1.98%, COC(=O)[C@@H]1CC[C@H](C)[C@@H](c2ccc(C)cc2)N1C(=O)c1ccc(/C=N\O[C@@H](C)CN2CCCCc3nc(C)c(C)cc32)cc1 -20.9% [at 11.4 µM], Cc1occc1C(=O)NNC(=O)Cc1ccccc1 -7.57%, O=C(NCc1ccccc1)c1ccc2c(c1)C(=O)N(CC1CCCO1)C2=O (stereo not drawn) -2.23%, COc1cc2c(C(=O)NCc3ccc(C)o3)cn(CC(C)C)c(=O)c2cc1OC -14.4%, C=CCSc1ccsc1C(=O)O 4.5%, C[C@@]12CCC(=O)C=C1CC[C@H]1[C@@H]2[C@@H](O)C[C@]2(C)[C@@H]1CC[C@@]2(O)C(=O)COC(=O)C1CCCC1 8.32% [at 11.4 µM], CCN1C(=O)[C@H]2[C@H]3[C@H](O)[C@H](O)C/C(=N/OC[C@@H](O)COCc4ccco4)[C@@H]3CC[C@@H]2C1=O 19.4% [at 11.4 µM] and 13.7% [at 11.4 µM], Clc1ccc2c(c1)C1=C(C(c3ccncc3)O2)C(c2ccc(Br)cc2)n2ncnc2N1 (stereo not drawn) -28.8%

AC50, inactive:
CN(Cc1n[nH]c(=S)n1C)S(=O)(=O)c1ccccc1, O=c1cnc2cnc(Nc3ccccc3)nc2n1Cc1cccs1, CC(=O)Nc1cccc(C(=O)OCc2ccc(C(=O)Oc3ccc(Cl)cc3)cc2)c1

AC50, active:
CCN(c1ccccc1)c1cc(NC)[n+](C)c(C)n1 3.98 µM, O=C(NCCc1ccccc1)N1c2ccccc2Sc2ccccc21 20 µM, C/C(=C\c1ccc(C(=O)O)cc1)c1ccc2c(c1)C(C)(C)CCC2(C)C 0.0126 µM, O=c1c(O)c(-c2ccc(O)cc2)oc2cc(O)cc(O)c12 10 µM, CC(Sc1nnc(C(C)N(C)C)n1-c1ccc(Cl)cc1)C(=O)Nc1ccc2c(c1)OCO2 (stereo not drawn) 14.1 µM, CCN(CC)CCCCCCCCOC(=O)c1cc(OC)c(OC)c(OC)c1 31.6 µM, CN1C(=O)C(CC(=O)Nc2ccc(F)cc2)N(CCCc2ccccc2)C1=S (stereo not drawn) 2 µM, O=C(CCS(=O)(=O)c1cccs1)N1CCN(c2ccc(F)cc2)CC1 20 µM, CC1CCCN(C/C=C/c2ccccc2[N+](=O)[O-])C1 (stereo not drawn) 1 µM, C=CCC(NCc1ccco1)c1ccc(OC)cc1 (stereo not drawn) 5.01 µM, COC(=O)N[C@H](c1ccccc1)[C@@]1(C)C[C@@H]1[C@@H](C)C(=O)Nc1ccc2ccccc2c1 0.0316 µM, CC(=O)OC[C@@H]1O[C@@H](O/N=C2/C[C@@H](O)[C@@H](O)[C@@H]3[C@@H]4C(=O)N(Cc5ccccc5)C(=O)[C@H]4CC[C@H]23)[C@H](OC(C)=O)[C@H](OC(C)=O)[C@@H]1OC(C)=O 3.16 µM, CCCc1cc(C(=O)Cc2nc3ccccc3s2)c(O)cc1O 1.41 µM, CC1(C)Cc2ccccc2C(N/N=C/c2cccc(F)c2)=N1 11.2 µM, CN(C)Cc1ccccc1-c1cc(-n2ccnc2)ncn1 2.51 µM, CN(C)c1ccc(-c2nc(-n3ccnc3)c3ccccc3n2)cc1 7.94 µM
